Results: PubChem BioAssay AID1963318 (National Center for Advancing Translational Sciences (NCATS), 2024)
Among all 1,300 compounds or so, about 100 (7.7%) were called active. About 19% were inconclusive and are not listed. The call rests on the fitted dose curve; in most records, active means well fitted activation curve with a large enough effect; inconclusive means small, poorly fitted or top-dose-only effect; inactive means no such curve, though single readings can be large or run the other way. Not all results are given here. Where a call stands in place of a potency, no number is given.

biological target: Luciferin 4-monooxygenase (Photinus pyralis) (UniProt P08659); assay: Firefly luciferase (FLuc-C-HiBiT) SDR gain of signal screen - without ATP; conditions: Purified FLuc-C-HiBiT, Nano-Glo HiBiT luminescence, no ATP; series mostly up to 32.7 µM; further: nearly all actives have a fitted effect of over 55% in size
From the text: PI: James Inglese Ph.D. National Center for Advancing Translational Sciences (NCATS), National Institute of Health (NIH), Maryland Discovery and optimization of novel protein-binding ligands underlies many of the methods and applications of biology, drug discovery, clinical diagnostics, and environmental toxicology. Assays for detecting the interaction of, for example, a molecule with a macromolecular target also referred to here as the target of interest (TOI) is dependent on a compatible output technology. Depending on the nature and knowledge surrounding the TOI, whether a receptor, enzyme, regulatory subunit or scaffold, or a sequence-defined nucleic acid folded into a complex tertiary structure, assay strategies can vary widely. Here we exploit ligand-biased changes in the structural dynamics of the target protein to control reporter alpha complementation allowing a non-competitive, non-functional, non-separation measure of ligand-target interaction. […] Secondly, we show the specificity and sensitivity of the SDR for the Abelson tyrosine kinase (ABL1) compared to the serine/threonine protein kinase A, using an enriched chemical library of 128 compounds selected, in part, for activity annotated with ABL1 kinase activity using the Pharos database (3). References: (1) A. S. Dixon et al., NanoLuc Complementation Reporter Optimized for Accurate Measurement of Protein Interactions in Cells. ACS Chem Biol 11, 400-408 (2016). […] Chemistry & Biology, 19, 1060 - 1072 (2012). (3) K. J. Kelleher et al., Pharos 2023: an integrated resource for the understudied human proteome. Nucleic Acids Res 51, D1405-D1416 (2023).
1. Reagent. Dispense 4 uL FLuc-C-HiBiT enzyme-buffer solution per well at a final enzyme concentration of 10 nM with or without 10 uM ATP into columns 2-48 of white, solid bottom medium bind 1536-well plates (Greiner Bio-One) by BioRaptr 2. Dispense respective buffer without enzyme at 4 uL/well in column 1 of assay plates. 2. Compounds. Library compounds and PTC124 control added at 23 nL per well, transfer by Pin Tool. 3. Incubation. Incubate enzyme and compounds at room temperature for >30 min, protect from light. 4. Reagent. (SDR assay) Add 3 uL/well of Nano-Glo HiBiT reagent (Promega) to assay plates for SDR assay without ATP. 5. Incubation. Incubate enzyme and substrate or detection reagent at room temperature for 5-10 min, protect from light. 6. Detector. HiBiT SDR assay measured using CCD-based camera (ViewLux) with settings as follows: Exposure, 1 sec; Gain, High; Speed, Slow; Binning, 2X. REFERENCES: Inglese J, Shamu CE and Guy RK, Reporting data from high throughput screening of small molecule libraries, Nature Chemical Biology, 2007, 3(8): 438-441. doi.org/10.1038/nchembio0807-438.
Potency means the concentration at half of the fitted maximal effect.

Sequence of Luciferin 4-monooxygenase (Photinus pyralis) (P08659 whole entry, looked up): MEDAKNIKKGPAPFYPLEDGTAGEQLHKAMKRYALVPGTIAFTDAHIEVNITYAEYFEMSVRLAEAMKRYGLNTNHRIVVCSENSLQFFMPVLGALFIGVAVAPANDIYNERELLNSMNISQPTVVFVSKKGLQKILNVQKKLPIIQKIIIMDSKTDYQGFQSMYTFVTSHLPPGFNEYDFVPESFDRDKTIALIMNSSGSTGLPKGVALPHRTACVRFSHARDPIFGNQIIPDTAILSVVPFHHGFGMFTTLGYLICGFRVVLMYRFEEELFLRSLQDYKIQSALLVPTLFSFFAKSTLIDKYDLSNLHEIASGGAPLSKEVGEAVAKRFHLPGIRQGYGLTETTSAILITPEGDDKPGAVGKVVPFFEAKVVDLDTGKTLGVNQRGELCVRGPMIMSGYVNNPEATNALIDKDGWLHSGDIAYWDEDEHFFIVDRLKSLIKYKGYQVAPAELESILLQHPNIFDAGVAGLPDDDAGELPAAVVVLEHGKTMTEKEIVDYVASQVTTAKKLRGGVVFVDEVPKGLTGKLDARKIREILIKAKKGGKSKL

Compound	Potency
CCNC(=O)C1C(c2cccc(NC(=O)c3ccc(OC)cc3)c2)OC(=O)N1Cc1ccc(C)cc1 (configuration not stated)	inactive
O=C(COc1ccc(Cl)cc1)Nc1ccc(-c2nc3cc(Cl)ccc3o2)c(O)c1	inactive
O=C(/C=C/c1ccccc1)Nc1cc(-c2nc3cc(Cl)ccc3o2)ccc1Cl	inactive
CC(=O)Oc1ccccc1C(=O)Nc1ccc(-c2nc3ccc(C)cc3s2)cc1	inactive
Fc1ccc(Nc2nc(-c3ccccc3F)no2)cc1	inactive
COc1cc(F)ccc1-c1ccc(COc2ccc3c(cnn3CCC(=O)O)c2)cc1	inactive
Cc1ccc(C(=O)Nc2ccc(-c3nc4ccccc4s3)c(O)c2)cc1	inactive
C[S+](=O)([O-])CCn1ncc2cc(OCc3cccc(-c4ccccc4)c3)ccc21	inactive
COc1ccc(-c2cc(N3CCCC(NC(=O)c4ccsc4)C3)n[nH]2)cc1 (configuration not stated)	inactive
CC(=O)c1ccc(NC(=O)CSc2nnc(NC(=O)Nc3ccccc3)s2)cc1	inactive
O=C(CSc1ccc(F)cc1)Nc1ccccc1-c1nc2ccccc2s1	inactive
O=C(NCc1ccccc1)C1CCN(C(=O)c2ncn3c2COC(c2ccccc2)C3)CC1 (configuration not stated)	inactive
COc1ccc(C)cc1NC(=O)Nc1cccc(-c2ccc(N3CCCCC3)nn2)c1	8.81 µM (active)
COc1ccc(CC(=O)Nc2ccc(-c3nc4ccccc4s3)c(C)c2)cc1	inactive
Cc1ccc(-n2ncc3c(N4CCC(C(N)=O)CC4)ncnc32)cc1	inactive
Cc1cc(C)n(CCC(=O)N2CCC(Cc3noc(C4CC4)n3)C2)n1 (configuration not stated)	inactive
O=C([C@@H]1C[C@@H](O)[C@H](O)[C@@H]2NC(=S)N(c3ccc(OC(F)(F)F)cc3)[C@@H]21)N1CCCCC1	inactive
O=C(Nc1ccccc1)c1nc2c(o1)CCN(Cc1cccc(Cl)c1)CC2	inactive
Cc1nnn2c(C(=O)NC3CC3)cccc12	inactive
O=C(NCc1ccc(F)c(Cl)c1)C1CCN(C(=O)c2ncn3c2COC(c2ccccc2)C3)CC1 (configuration not stated)	inactive
OCc1cccc(-c2cc3c(cn2)CN(Cc2ccccc2)CCN3)c1	inactive
OCCN1CCN(c2nc(N3CCCCC3)c3cnn(-c4ccc(Cl)cc4)c3n2)CC1	inactive
Cc1ccc2cc(CN3CCN(CC(N)=O)CC3)c(-c3cccs3)nc2c1	inactive
Cc1ccc(-c2nnc(SCc3ccccc3C)o2)cc1	inactive
Cc1nn(-c2ccc(C(C)C)cc2)c(C)c1[C@@H]1C=C[C@@H](NC(=S)NCC(C)C)C1	inactive
O=C(NC1CCN(c2cc(-c3ccc(F)cc3)[nH]n2)C1)c1cc2ccccc2[nH]1 (configuration not stated)	inactive
CNc1nc(C(=O)NCc2ccc3[nH]c(-c4ccc(F)cc4)c(C)c3c2)cs1	inactive
